# Shown are actives, neighbours in structure and some others; about 12% of the full set was active somewhere.
# Pf growth 48h = P. falciparum growth inhibition at 48 hours (one generation) | P. falciparum luciferase growth in erythrocytes, 48 h | Potency, µM (titrated, usually from 28.7 µM), for inactives: at the highest dose activity change, negative = inhibition, usual class: inhibitors | AID 504832 | 310,000 compounds, 5.9% hits; note: % is set by controls: 0 for no effect and ±100 for the full control effect
#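 Luminescence readout; reporter = integrated firefly luciferase in P. falciparum. RBC culture at 2% hematocrit, 0.1% parasitemia final, 37 C/5% CO2; decreased signal taken as growth inhibition.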
# Pf growth 96h = P. falciparum growth inhibition at 96 hours; AID 504834; Potency, µM (doses to about 28.7 µM), for inactives: at the top dose activity change, negative = inhibition, most hits filed as inhibitors; 320,000 compounds, 6.9% hits; P. falciparum luciferase reporter growth, 96 h; note: % is set by controls: 0 for no effect and ±100 for the full control effect
#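 P. falciparum expressing integrated firefly luciferase, in erythrocytes at 2% hematocrit, 0.05% parasitemia, incubated with compounds 96 h at 37 C, 5% CO2. Growth inhibition read as loss of luminescence; two-generation exposure targets delayed-death apicoplast inhibitors.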
# AMA1 RON2 block = disrupts binding of P. falciparum AMA1 to RON2; AlphaScreen AMA1-biotinylated RON2 peptide binding; Potency, µM (highest dose often 58.2 µM), for inactives: at the highest dose activity change, negative = inhibition, actives largely listed as inhibitors; AID 720542; 360,000 compounds, 0.2% hits;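 note: 0% = vehicle wells and -100% = peptide control; nearly all actives have a fitted effect of over 45% in size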
#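 AMA1 (3D7) with his tag at 25 nM final met compounds first, then biotinylated RON2 peptide at 25 nM; detection used donor plus acceptor beads, 10 µg/mL apiece, read by AlphaScreen after 30 min at room temperature.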
# HCV inhibitor = HCV inhibition | Huh7.5.1 HCVcc-Cre infection, luciferase reporter, 44 h | Potency, µM (series often up to 41.8 µM), inactives show at the highest dose activity change, negative = inhibition, hits mostly inhibitors | 340,000 compounds, 3.4% hits; note: % is set by controls: 0 for no effect and ±100 for the full control effect
#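 1,000 cells/well; 4 h culture; + compound; + HCVcc-Cre (~0.5 moi); 44 h; luciferase substrate, RT 15 min; read 15 sec.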
# NS1 function inh = influenza NS1 inhibition; Potency, µM (series often up to 46.1 µM), without a hit: at the top dose activity, positive = more growth; 270,000 compounds, 0.4% hits; calls by dose curve; note: actives are rising curves; nearly all actives have a fitted effect of over 50% in size
#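 Compounds were scored for reversing the slow growth caused by influenza A NS1 in S. cerevisiae, measured by optical density at 600 nm. Assay medium contained 2% galactose at pH 6.0; NS1-free yeast of the same strain were the positive control.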
# SARS PLP yeast = inhibitors of SARS-CoV papain-like protease in yeast; AID 485353; 330,000 compounds, 0.19% hits; Potency, µM (series often up to 32.9 µM), inactives show at the top dose activity, positive = growth rescue, most hits filed as activators; S. cerevisiae expressing SARS-CoV PLpro, growth rescue; calls by dose curve; note: 0% is about no effect; nearly all actives have a fitted effect of over 55% in size
# An asterisk follows results filed as active; u = inconclusive; x = no result given; [ ] = another dose, or the depositor's remark. Unless noted, calls come from the whole dose curve; as a rule, active = well fitted curve in the direction sought with a large enough effect; inconclusive = small, poorly fitted or top-dose-only effect, or another doubt; inactive = no such curve, though single readings can be large; an effect the other way counts as inactive or inconclusive. Potency is the fitted concentration of half-maximal effect.
SMILES,Pf growth 48h,Pf growth 96h,AMA1 RON2 block,HCV inhibitor,NS1 function inh,SARS PLP yeast
Cc1nn(C)c(Cl)c1C(=O)NCC(=O)Nc1ccc(C(C)C)cc1,u,-0.6%,0.0%,-6.6%,-0.2%,2.9%
COc1ccc(-c2ccc(-c3nc4ccc(C)cn4c3NC3CCCCC3)cc2OC)cc1,11.7µM*,11.7µM*,-23.9%,u,x,-1.8%
Fc1ccc(CNc2ccc(N3CCN(Cc4ccccc4)CC3)cc2)cc1,-22.1%,9.28µM*,u,u,-14.6%,-6.2%
CCOC(=O)C1CCCN(C(=O)c2ccc(NS(=O)(=O)c3ccc4[nH]c(=O)[nH]c4c3)cc2)C1 (stereo not drawn),u,5.86µM*,-14.3%,11.4%,x,-2.3%
O=C(CCCOc1ccccc1)Nc1cc(S(=O)(=O)N2CCOCC2)ccc1N1CCOCC1,u,u,8.1%,-12.5%,x,2.0%
CCn1cc(C(=O)N[C@@H](CCSC)C(=O)NCCCOC)c(=O)c2cc3c(cc21)OCO3,u,8.2%,5.9%,-11.1%,-3.4%,2.6%
Cc1cc2nc(CCN(C(=S)NCC3CCCO3)C3CCCC3)[nH]c2cc1C (stereo not drawn),-24.3%,u,-0.5%,11.2µM*,-35.3%,-1.4%
CC(C)C(=O)N1CCC1(C)C(=O)Nc1ccccc1OC(F)F (stereo not drawn),x,x,5.5%,x,x,x
COc1cc(/C=C(/NC(=O)c2ccccc2)C(=O)Nc2ccc(O)cc2)c([N+](=O)[O-])cc1OC,1.1%,10.4µM*,17.6%,0.0%,4.6%,-7.3%
COc1cccc(C(C)=C2SC(=S)NC2=O)c1,x,x,31.8%,18.7%,x,x
CC(=O)N1N=C(c2cccc(NS(=O)(=O)c3ccc(C)cc3)c2)CC1c1ccco1 (stereo not drawn),u,u,-7.2%,3.16µM*,7.7%,1.2%
O=C(CNC(=O)c1sc2ccccc2c1Cl)NC1CC1,117.4%,97.9%,13.2%,8.7%,-3.1%,0.3%
O=C(Oc1ccccc1)c1cc(O)c(O)c(O)c1,x,x,39.8µM*,x,x,x
Cc1cc2cc(CNC(=O)c3ccco3)ccc2n1C,u,u,-1.8%,-5.3%,-4.4%,0.5%
Cc1noc(C)c1C(=O)Nc1nccs1,13.1%,17.6%,-4.4%,1.2%,5.4%,18.9%
Cc1cc(Br)cn2c(Cc3cccc(F)c3)c(-c3ccc(C#N)cc3)nc12,x,x,4.2%,x,x,x
CC(C)CNC(=S)N1CCN(C(c2ccccc2)c2ccccc2)CC1,u,2.08µM*,-21.6%,0.5%,-12.7%,-8.2%
COc1cccc(NC(=S)N2CCN(C(c3ccccc3)c3ccccc3)CC2)c1,26.3%,31.5%,-1.5%,u,2.1%,u
COCCNC(=O)c1cc(-c2ccccc2C)n(CC2CC(c3cccc([N+](=O)[O-])c3)=NO2)n1 (stereo not drawn),x,x,-0.6%,u,x,-5.4%
CCCC(O)(c1ccccc1)C(CN1CCOCC1)c1ccccc1 (stereo not drawn),x,u,-3.1%,-22.7%,-3.8%,1.0%
COc1ccc(NC(=O)c2csc(Cc3ccc(Cl)cc3)n2)cc1,3.2%,34.1%,-8.1%,-3.1%,0.4%,-0.3%
CC(C)(C)c1ccc(C(=O)NNc2cc(N3CCCCC3)nc(N3CCCCC3)n2)cc1,2.62µM*,u,16.5%,u,4.8%,-3.0%
Cc1nc([N+](=O)[O-])c(SCC(N)=O)n1Cc1ccccc1,-5.0%,28.5%,-0.7%,13.8%,2.9%,-0.3%
Cc1ccccc1-c1cc(C(=O)NCC2CC2)nn1CC1CC(c2cccc([N+](=O)[O-])c2)=NO1 (stereo not drawn),5.22µM*,2.62µM*,-11.0%,-29.0%,x,1.6%
CCn1nc(C(=O)OCC(=O)c2c[nH]c3ccccc23)c2ccccc2c1=O,4.65µM*,7.38µM*,4.5%,-8.4%,-22.8%,2.2%
C#CCOCCOCCOCCNc1nc(N2CCN(C(=O)[C@H](CCC(=O)O)n3cc([C@@H](N)[C@H](C)CC)nn3)CC2)nc(N2CCN(C(=O)[C@H](CCC(=O)O)n3cc([C@@H](N)CC(N)=O)nn3)CC2)n1,x,x,12.4%,-12.9%,x,2.7%
O=C(c1ccc(F)cc1)C1CCN(CCn2c(=O)[nH]c3ccccc3c2=O)CC1,6.57µM*,10.7µM*,-20.9%,u,u,-1.3%
Cn1cc(/C=N\NC(=O)c2cccs2)c2ccccc21,110.9%,5.86µM*,8.0%,3.9%,x,1.0%

# Screening data: PubChem BioAssay, National Center for Advancing Translational Sciences (NCATS)
